Data on 26 compounds can be found in PubChem BioAssay (NCI).

Molecules are shown by their SMILES. The panel holds about 83,000 compounds, 20% with a hit somewhere; the sample as a whole holds those more often.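 Activity criterion: percent growth below 10, measured after cells in 96-well plates were exposed to a single compound concentration for 48 hours.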 Calls of active or inactive are those of the source.

For this assay, the system named is HL-60(TB) leukemia. The experiment in a line: NCI-60 one-dose screen, 48 h (100 = growth as untreated, 0 = no growth, -100 = all killed). Conditions: 10 µM unless noted.
Consider `CCCCCCCCCCCCCCCC(=O)OC1[C@@H](OC(=O)CCCCCCCCCCCCCCC)[C@@H](C(=O)N[C@@H](CCCCN)C(=O)OC)O[C@H]1n1cnc2c(=O)[nH]c(NC(=O)C(C)C)nc21` (stereo partly specified), for which the growth was 98.3% (inactive). For the compound `CCOC(=O)C(O)C(O)(c1ccccc1)c1ccccc1` (stereo unspecified), the growth is 91.1% (inactive). Then `CC(C)CCSc1nc(Nc2ccccc2)c(C#N)c(-c2ccc(F)cc2)n1`, with 59.6% (inactive).

In the case of `COc1ccc(-c2ccc(-c3ccc(C(=N)N)o3)o2)cc1`, the growth is -46.2% (active). Consider `CNCCCn1c2c(c3ccc([N+](=O)[O-])cc3c1=O)C(=O)c1cc(OC)cnc1-2`, for which the growth was -32.3% (active). Take `CC(C)Cc1nc(Nc2ccccc2)[nH]c(=O)c1C#N`: the growth was 57.7% (inactive). `Nc1c(C(=O)Nc2cccc3ccccc23)sc2nc3c(cc12)CCCCC3`: the growth was -25.9% (active). As for `C[N+](C)(C)c1ccc(CC2c3ccccc3-c3ccccc32)cc1`, the growth is 47.8% (inactive). Then `COc1ccc(-n2c(=O)n(-c3ccc(-c4nc5ccc(F)cc5s4)cc3)c(=O)c3cccnc32)cc1`, with 102% (inactive); and `O=C(O)c1cn(C2CC2)c2cc(N3CCN(S(=O)(=O)c4ccc(Cl)c(Cl)c4)CC3)c(F)cc2c1=O`, with -38.3% (active). On to `O=C1CC(c2ccc3c(c2)OCO3)c2ncn(-c3ccc(Cl)cc3)c2N1` (stereo unspecified), for which the growth was -9.97% (active). The same measure for `CC(Oc1ccc(Cl)cc1)c1ccccc1` (stereo unspecified): 93.6% (inactive); for `Oc1c(CN2CCOCC2)cc(COCc2ccccc2)c2cccnc12`: 0.702% (active). For `C/C(=N\NC(=O)c1ccc(C(C)(C)C)cc1)c1ccc(O)cc1O`, the growth was 9.36% (active).

`Nc1ccc(N)c2c1C(=O)c1cccc([N+](=O)[O-])c1C2=O`: the growth is 17.8% (inactive).

Consider `O=C(CSc1nc2sc3c(c2c(=O)n1-c1ccccc1)CCCCC3)N/N=C/c1cccc([N+](=O)[O-])c1`, for which the growth was 103% (inactive).

On to `O=C(N/N=C/c1ccccc1O)c1ccccc1`, for which the growth was 11.4% (inactive). The same measure for `O=C1C(c2ccccc2)C2C=CC(C2)N1O` (stereo unspecified): 93% (inactive); for `CCOC(=O)c1cnc2ccc(OC)cc2c1Nc1cccc(S(=O)(=O)NC)c1`: 109% (inactive); for `COc1ccc(OC)c(N(CCN2C(=O)c3ccccc3C2=O)C(=O)CCl)c1`: -63.3% (active).

Take `CC(=O)C1C(=O)C(=O)N(c2ccc(Cl)c(Cl)c2)C1=O` (stereo unspecified): the growth is 98.6% (inactive). `CS(=O)(=O)Nc1cc(-c2ccc3ncnc(Nc4ccc5c(cnn5Cc5ccccc5F)c4)c3c2)cnc1Cl`: the growth was 22.7% (inactive). Take `CC(=O)N(C)c1ccc([N+](=O)[O-])cc1`: the growth was 72.8% (inactive). As for `COc1cc(C2CC(c3ccc(Cl)cc3)=NN2C(C)=O)ccc1Oc1nc2c(c(=O)n(C)c(=O)n2C)n1C` (stereo unspecified), the growth was 94.2% (inactive). Then `C=C(C)[C@@H]1CCC[C@]2(C(=O)N3CCN(C)CC3)CC[C@]3(C)[C@@H](CC[C@@H]4[C@@]5(C)CC/C(=N\NC(=O)c6ccncc6)C(C)(C)[C@@H]5CC[C@]43C)[C@@H]12`, with 82.8% (inactive); and `O=C(CCl)Nc1ccc2c(c1)C(=O)c1ccc(NC(=O)CCl)cc1C2=O`, with -59.7% (active).
